The values that follow come from PMC5515408, “Sequence-specific DNA binding by MYC/MAX to low-affinity non-E-box motifs”.

Whole data set: some 4,500 sequences, median “log2 normalized fluorescence” near -0.34, cut for the highest 2% near 3.3. This is one part of a sample in which the highest values are shown more often than they occur.

Chain of MAX:MAX (p21) (P61244 other isoform, or with tags, fused parts or gaps): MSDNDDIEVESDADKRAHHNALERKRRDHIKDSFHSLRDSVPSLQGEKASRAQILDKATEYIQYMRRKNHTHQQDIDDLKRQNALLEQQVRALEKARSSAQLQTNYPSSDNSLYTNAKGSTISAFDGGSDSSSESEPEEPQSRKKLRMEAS

The experiment has as its target MAX:MAX (p21) (human, UniProt P61244-2 1-151). The experiment in a line: protein-binding microarray (anti-MAX antibody); PBM: 15 mM Tris-HCl pH 7.5, 100 mM KCl, 0.075% NP40, 7.5 mM beta-mercaptoethanol, 375 ng/ul BSA, 8 ng/ul poly(dA-dT):(dA-dT), 550 ng complex, 60 min, room tempe; high values mean tight binding. As to conditions: protein: recombinant; tags: 6xHis; chain copies: 2; label: 3' end of printed strand (linker) attached to glass slide; dsDNA, one strand shown. In outline: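 For each of ~5000 unique double-stranded 12-nt sequences, spotted in triplicate on a custom Agilent glass array, binding of His-tagged human MYC:MAX or MAX:MAX dimers is reported as log2 normalized fluorescence. The dimers (550 ng, E. coli-expressed) were incubated for 60 min at room temperature in Tris-KCl buffer, pH 7.5, with NP40, BSA and poly(dA-dT) competitor. Detection used anti-MAX and secondary antibodies with a 543 nm scan.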
In the case of “CCGGCAGGCACGTGGTATTAATAGCTAAGATTACTATATCGACG”, the binding signal is 3.21 log2 normalized fluorescence.

As to “CCGGCAGACACGTGGTGTTAATAGCTAAGATTACTATATCGACG”, the binding signal is 3.28 log2 normalized fluorescence.

Turning to “CCGGCTGAGTCTGCGTATTAATAGCTAAGATTACTATATCGACG”, the binding signal was -0.699 log2 normalized fluorescence.

With “CCGGCTGACACGTGATATTAATAGCTAAGATTACTATATCGACG”, the binding signal is 3.05 log2 normalized fluorescence.

On to “CCGGCTGACACGTGGAATTAATAGCTAAGATTACTATATCGACG”, for which the binding signal was 3.16 log2 normalized fluorescence.

Turning to “CCGGCTGACAAATCGTATTAATAGCTAAGATTACTATATCGACG”, the binding signal was -0.658 log2 normalized fluorescence.

Take “CCGGCTGAACAATCGTATTAATAGCTAAGATTACTATATCGACG”: the binding signal was -0.744 log2 normalized fluorescence.

Take “CCGGCTGACACTTGGTTTTAATAGCTAAGATTACTATATCGACG”: the binding signal is 0.395 log2 normalized fluorescence.

As to “CCGGCTCTCACGTGGTCTTAATAGCTAAGATTACTATATCGACG”, the binding signal was 3.06 log2 normalized fluorescence.

Turning to “CCGGCTGAGTCGAGGTATTAATAGCTAAGATTACTATATCGACG”, the binding signal was -0.576 log2 normalized fluorescence.

With “CCGGCTGCCACGCGGAATTAATAGCTAAGATTACTATATCGACG”, the binding signal is 3.15 log2 normalized fluorescence.

As to “CCGGCTGACGCGTGGTTTTAATAGCTAAGATTACTATATCGACG”, the binding signal is 3.21 log2 normalized fluorescence.

In the case of “CCGGCTCACACGTGTTATTAATAGCTAAGATTACTATATCGACG”, the binding signal was 3.29 log2 normalized fluorescence.

Regarding “CCGGCGGACACGTGCTATTAATAGCTAAGATTACTATATCGACG”, the binding signal is 3.15 log2 normalized fluorescence.

As to “CCGGCACACACGTGGTATTAATAGCTAAGATTACTATATCGACG”, the binding signal is 3.32 log2 normalized fluorescence.

Regarding “CCGGCTGATCATATGTATTAATAGCTAAGATTACTATATCGACG”, the binding signal is 1.98 log2 normalized fluorescence.

For “CCGGCTGATTACGTGTATTAATAGCTAAGATTACTATATCGACG”, the binding signal was 0.238 log2 normalized fluorescence.

As for “CCGGCTGACACGCGGTATTAATAGCTAAGATTACTATATCGACG”, the binding signal was 3.1 log2 normalized fluorescence.

Regarding “CCGGCTGACGGGCGGTATTAATAGCTAAGATTACTATATCGACG”, the binding signal was -0.202 log2 normalized fluorescence.

Regarding “CCGGCTGACACGTTAGATTAATAGCTAAGATTACTATATCGACG”, the binding signal is 2.59 log2 normalized fluorescence.

Regarding “CCGGCTGACACGTGTGATTAATAGCTAAGATTACTATATCGACG”, the binding signal was 3.24 log2 normalized fluorescence.

On to “CCGGCTAACACGTGGAATTAATAGCTAAGATTACTATATCGACG”, for which the binding signal was 3.35 log2 normalized fluorescence.

Consider “CCGGCAGACACTTTGTATTAATAGCTAAGATTACTATATCGACG”, for which the binding signal is 0.324 log2 normalized fluorescence.

Turning to “CCGGCTGACCGCGAGTATTAATAGCTAAGATTACTATATCGACG”, the binding signal was 1.06 log2 normalized fluorescence.

Turning to “CCGGCAACCACGTGGTATTAATAGCTAAGATTACTATATCGACG”, the binding signal was 3.15 log2 normalized fluorescence.

For the sequence “CCGGCTGACTGTACGTATTAATAGCTAAGATTACTATATCGACG”, the binding signal was -0.112 log2 normalized fluorescence.

Take “CCGGCTGAGTCACTGTATTAATAGCTAAGATTACTATATCGACG”: the binding signal is -0.498 log2 normalized fluorescence.

Turning to “CCGGCCGACACGTGTTATTAATAGCTAAGATTACTATATCGACG”, the binding signal was 3.4 log2 normalized fluorescence.

For the sequence “CCGGCTGATGGTAGGTATTAATAGCTAAGATTACTATATCGACG”, the binding signal is 0.124 log2 normalized fluorescence.

For “CCGGCTGATAAGTGGTATTAATAGCTAAGATTACTATATCGACG”, the binding signal was -0.651 log2 normalized fluorescence.

On to “CCGGCAGACACTTAGTATTAATAGCTAAGATTACTATATCGACG”, for which the binding signal was 0.466 log2 normalized fluorescence.

For the sequence “CCGGCTGACACGTGTACTTAATAGCTAAGATTACTATATCGACG”, the binding signal is 3.15 log2 normalized fluorescence.

As to “CCGGCGCAAACGTGGTATTAATAGCTAAGATTACTATATCGACG”, the binding signal was 2.98 log2 normalized fluorescence.

In the case of “CCGGCTGACACGTGAGCTTAATAGCTAAGATTACTATATCGACG”, the binding signal was 3.09 log2 normalized fluorescence.

Take “CCGGCGGACACGAGGTATTAATAGCTAAGATTACTATATCGACG”: the binding signal is 3.32 log2 normalized fluorescence.

With “CCGGCTGACAACACGTATTAATAGCTAAGATTACTATATCGACG”, the binding signal is 0.856 log2 normalized fluorescence.

For “CCGGCTGAGCATCTGTATTAATAGCTAAGATTACTATATCGACG”, the binding signal was 0.186 log2 normalized fluorescence.

Turning to “CCGGCTGAACTACCGTATTAATAGCTAAGATTACTATATCGACG”, the binding signal is -0.334 log2 normalized fluorescence.

For the sequence “CCGGCCAGCACGTGGTATTAATAGCTAAGATTACTATATCGACG”, the binding signal is 3.24 log2 normalized fluorescence.

For the sequence “CCGGCTGAGAGCGTGTATTAATAGCTAAGATTACTATATCGACG”, the binding signal was 2.11 log2 normalized fluorescence.

Take “CCGGCTGATTGGATGTATTAATAGCTAAGATTACTATATCGACG”: the binding signal was -0.659 log2 normalized fluorescence.

For “CCGGCTGACTCACTGTATTAATAGCTAAGATTACTATATCGACG”, the binding signal is -0.209 log2 normalized fluorescence.

Regarding “CCGGCTGACAAGCAGTATTAATAGCTAAGATTACTATATCGACG”, the binding signal was -0.299 log2 normalized fluorescence.

As to “CCGGCTGGCGCATGGTATTAATAGCTAAGATTACTATATCGACG”, the binding signal was 3.17 log2 normalized fluorescence.

In the case of “CCGGCTCACACGTCGTATTAATAGCTAAGATTACTATATCGACG”, the binding signal was 2.63 log2 normalized fluorescence.

On to “CCGGCTGAAGTTATGTATTAATAGCTAAGATTACTATATCGACG”, for which the binding signal was -0.594 log2 normalized fluorescence.

Consider “CCGGCTTACACGTGTTATTAATAGCTAAGATTACTATATCGACG”, for which the binding signal is 3.4 log2 normalized fluorescence.

On to “CCGGCTGGTACGTGGTCTTAATAGCTAAGATTACTATATCGACG”, for which the binding signal was 1.03 log2 normalized fluorescence.

Regarding “CCGGCTGACACGTTACATTAATAGCTAAGATTACTATATCGACG”, the binding signal was 3.06 log2 normalized fluorescence.

In the case of “CCGGCTGACACGTGTCGTTAATAGCTAAGATTACTATATCGACG”, the binding signal is 3.18 log2 normalized fluorescence.

On to “CCGGCTGAGGAGGCGTATTAATAGCTAAGATTACTATATCGACG”, for which the binding signal was -0.734 log2 normalized fluorescence.

For “CCGGCTGAAGGCACGTATTAATAGCTAAGATTACTATATCGACG”, the binding signal was 0.169 log2 normalized fluorescence.

Turning to “CCGGCTGAGGACATGTATTAATAGCTAAGATTACTATATCGACG”, the binding signal is 0.549 log2 normalized fluorescence.

For the sequence “CCGGCTAACACGTGCTTTTAATAGCTAAGATTACTATATCGACG”, the binding signal is 3.33 log2 normalized fluorescence.

With “CCGGCTAAGACGTGGTATTAATAGCTAAGATTACTATATCGACG”, the binding signal was 1.75 log2 normalized fluorescence.

As for “CCGGCTTTCACATGGTATTAATAGCTAAGATTACTATATCGACG”, the binding signal is 3.34 log2 normalized fluorescence.

As to “CCGGCTGACACCGTGTATTAATAGCTAAGATTACTATATCGACG”, the binding signal is 1.72 log2 normalized fluorescence.

Consider “CCGGCTGACACGTGGTCTTAATAGCTAAGATTACTATATCGACG”, for which the binding signal was 3.21 log2 normalized fluorescence.

In the case of “CCGGCTGACACGTGGATTTAATAGCTAAGATTACTATATCGACG”, the binding signal is 3.24 log2 normalized fluorescence.

“CCGGCCGACATGTGGTGTTAATAGCTAAGATTACTATATCGACG”: the binding signal is 3.43 log2 normalized fluorescence.

In the case of “CCGGCTCGCACGTGGTATTAATAGCTAAGATTACTATATCGACG”, the binding signal was 3.41 log2 normalized fluorescence.

In the case of “CCGGCTGAGACGTGGGATTAATAGCTAAGATTACTATATCGACG”, the binding signal is 0.979 log2 normalized fluorescence.

Regarding “CCGGCTGAGAGCGCGTATTAATAGCTAAGATTACTATATCGACG”, the binding signal is -0.456 log2 normalized fluorescence.

“CCGGCAGACACGTGGTCTTAATAGCTAAGATTACTATATCGACG”: the binding signal is 3.43 log2 normalized fluorescence.

Regarding “CCGGCTGAGACACGGTATTAATAGCTAAGATTACTATATCGACG”, the binding signal was 0.481 log2 normalized fluorescence.

For the sequence “CCGGCTGACACGTGCCGTTAATAGCTAAGATTACTATATCGACG”, the binding signal is 3.41 log2 normalized fluorescence.

“CCGGCTGAGTTGAGGTATTAATAGCTAAGATTACTATATCGACG”: the binding signal was -0.631 log2 normalized fluorescence.

As to “CCGGCTGAGTGGCTGTATTAATAGCTAAGATTACTATATCGACG”, the binding signal was 0.1 log2 normalized fluorescence.

For the sequence “CCGGCTGATTCTCAGTATTAATAGCTAAGATTACTATATCGACG”, the binding signal is -0.684 log2 normalized fluorescence.

Turning to “CCGGCTACGACGTGGTATTAATAGCTAAGATTACTATATCGACG”, the binding signal is 2.57 log2 normalized fluorescence.

Take “CCGGCTGATGCCCTGTATTAATAGCTAAGATTACTATATCGACG”: the binding signal is -0.309 log2 normalized fluorescence.

As for “CCGGCTAGCACGTGGTATTAATAGCTAAGATTACTATATCGACG”, the binding signal is 3.44 log2 normalized fluorescence.

As for “CCGGCTGATGCCGCGTATTAATAGCTAAGATTACTATATCGACG”, the binding signal was 0.00246 log2 normalized fluorescence.

In the case of “CCGGCTCGCACGTGGAATTAATAGCTAAGATTACTATATCGACG”, the binding signal was 3.31 log2 normalized fluorescence.

“CCGGCTGACCGCGTGTATTAATAGCTAAGATTACTATATCGACG”: the binding signal is 3.4 log2 normalized fluorescence.
